{"source": "the supplement of paper PMC8728848", "assay_in_all_cases": "glycan array binding signal (z-score within array); higher = stronger binding", "conditions_in_all_cases": "glycan notation: IUPAC condensed, linker removed", "key": {"[1]": {"biological_target": "Fuc(a1-2)Gal(b1-3)GlcNAc(b1-2)Man(a1-3)[Fuc(a1-2)Gal(b1-3)GlcNAc(b1-2)Man(a1-6)]Man(b1-4)GlcNAc(b1-4)GlcNAc", "outline": "(§1)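 Columns mapping to the same glycan were averaged after glycan names were converted to IUPAC-condensed notation. The data come from 3228 arrays in the Consortium for Functional Glycomics database, limited to those with an available protein sequence. Binding is reported as a within-array Z-score averaged across arrays of one protein sequence and across linkers.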"}, "[2]": {"biological_target": "Fuc(a1-2)Gal(b1-3)GlcNAc(b1-3)Gal(b1-4)Glc", "outline": "as §1"}, "[3]": {"biological_target": "Fuc(a1-2)Gal(b1-4)GlcNAc", "outline": "as §1"}, "[4]": {"biological_target": "Fuc(a1-2)Gal(b1-4)GlcNAc(b1-2)[Fuc(a1-2)Gal(b1-4)GlcNAc(b1-4)]Man(a1-3)[Fuc(a1-2)Gal(b1-4)GlcNAc(b1-2)Man(a1-6)]Man(b1-4)GlcNAc(b1-4)GlcNAc", "outline": "as §1"}, "[5]": {"biological_target": "Fuc(a1-2)Gal6S(b1-3)GlcNAc", "outline": "as §1"}, "[6]": {"biological_target": "Fuc(a1-2)[Gal(a1-3)]Gal", "outline": "as §1"}, "[7]": {"biological_target": "Fuc(a1-2)[Gal(a1-3)]Gal(b1-3)GalNAc", "outline": "as §1"}, "[8]": {"biological_target": "Fuc(a1-2)[Gal(a1-3)]Gal(b1-4)GlcNAc(b1-2)Man(a1-3)[Fuc(a1-2)[Gal(a1-3)]Gal(b1-4)GlcNAc(b1-2)Man(a1-6)]Man(b1-4)GlcNAc(b1-4)[Fuc(a1-6)]GlcNAc", "outline": "as §1"}, "[9]": {"biological_target": "Fuc(a1-2)[Gal(a1-3)]Gal(b1-4)GlcNAc(b1-6)GalNAc", "outline": "as §1"}, "[10]": {"biological_target": "Fuc(a1-2)[Gal(a1-3)]Gal(b1-4)[Fuc(a1-3)]Glc", "outline": "as §1"}, "[11]": {"biological_target": "Fuc(a1-2)[Gal(a1-3)]Gal(b1-4)[Fuc(a1-3)]GlcNAc(b1-3)GalNAc", "outline": "as §1"}, "[12]": {"biological_target": "Fuc(a1-2)[GalNAc(a1-3)]Gal(b1-3)GlcNAc", "outline": "as §1"}, "[13]": {"biological_target": "Fuc(a1-3)[Gal(b1-4)]GlcNAc(b1-2)Man", "outline": "as §1"}, "[14]": {"biological_target": "Fuc(a1-3)[Gal(b1-4)]GlcNAc(b1-3)Gal(b1-3)[Fuc(a1-4)]GlcNAc", "outline": "as §1"}, "[15]": {"biological_target": "Fuc(a1-3)[Gal(b1-4)]GlcNAc(b1-3)GalNAc", "outline": "as §1"}, "[16]": {"biological_target": "Fuc(a1-3)[GalNAc(b1-4)]GlcNAc", "outline": "as §1"}, "[17]": {"biological_target": "Gal(a1-3)Gal(b1-3)GlcNAc(b1-3)GalNAc", "outline": "as §1"}, "[18]": {"biological_target": "Gal(a1-3)Gal(b1-4)GlcNAc(b1-2)Man(a1-3)[Gal(a1-3)Gal(b1-4)GlcNAc(b1-2)Man(a1-6)]Man(b1-4)GlcNAc(b1-4)GlcNAc", "outline": "as §1"}, "[19]": {"biological_target": "Gal(a1-3)GalNAc", "outline": "as §1"}, "[20]": {"biological_target": "Gal(a1-4)Gal(b1-4)Glc", "outline": "as §1"}, "[21]": {"biological_target": "Gal(b1-2)Gal", "outline": "as §1"}, "[22]": {"biological_target": "Gal(b1-3)Gal(b1-4)GlcNAc", "outline": "as §1"}, "[23]": {"biological_target": "Gal(b1-3)GalNAc(a1-3)[Fuc(a1-2)]Gal(b1-4)Glc", "outline": "as §1"}, "[24]": {"biological_target": "Gal(b1-3)GlcNAc(b1-2)Man", "outline": "as §1"}, "[25]": {"biological_target": "Gal(b1-3)GlcNAc(b1-3)Gal(b1-4)GlcNAc(b1-3)Gal(b1-4)GlcNAc(b1-2)[Gal(b1-3)GlcNAc(b1-3)Gal(b1-4)GlcNAc(b1-3)Gal(b1-4)GlcNAc(b1-6)]Man(a1-6)[Gal(b1-3)GlcNAc(b1-3)Gal(b1-4)GlcNAc(b1-3)Gal(b1-4)GlcNAc(b1-2)Man(a1-3)]Man(b1-4)GlcNAc(b1-4)[Fuc(a1-6)]GlcNAc", "outline": "as §1"}, "[26]": {"biological_target": "Gal(b1-3)[Neu5Ac(a2-6)]GlcNAc(b1-6)Gal(b1-4)Glc", "outline": "as §1"}, "[27]": {"biological_target": "Gal(b1-4)GlcNAc(b1-2)Man", "outline": "as §1"}, "[28]": {"biological_target": "Gal(b1-4)GlcNAc(b1-2)[Gal(b1-4)GlcNAc(b1-4)]Man(a1-3)[GlcNAc(b1-4)][Gal(b1-4)GlcNAc(b1-2)Man(a1-6)]Man(b1-4)GlcNAc(b1-4)GlcNAc", "outline": "as §1"}, "[29]": {"biological_target": "Gal(b1-4)GlcNAc(b1-3)Gal(b1-4)GlcNAc(b1-2)[Gal(b1-4)GlcNAc(b1-3)Gal(b1-4)GlcNAc(b1-6)]Man(a1-6)[Gal(b1-4)GlcNAc(b1-3)Gal(b1-4)GlcNAc(b1-2)Man(a1-3)]Man(b1-4)GlcNAc(b1-4)[Fuc(a1-6)]GlcNAc", "outline": "as §1"}, "[30]": {"biological_target": "Gal(b1-4)GlcNAc(b1-3)Gal(b1-4)GlcNAc(b1-3)Gal(b1-4)GlcNAc(b1-2)Man(a1-3)[Gal(b1-4)GlcNAc(b1-3)Gal(b1-4)GlcNAc(b1-3)Gal(b1-4)GlcNAc(b1-2)Man(a1-6)]Man(b1-4)GlcNAc(b1-4)GlcNAc", "outline": "as §1"}}, "note": "The entries come from a sample that favours the strongest signals as a whole.", "data": [{"binder": "Gal 1 (Mus musculus), P16045 (protein) MACGLVASNLNLKPGECLKVRGEVASDAKSFVLNLGKDSNNLCLHFNPRFNAHGDANTIVCNTKEDGTWGTEHREPAFPFQPGSITEVCITFDQADLTIKLPDGHEFKFPNRLNMEAINYMAADGDFKIKCVAFE", "values": [{"measurement": "glycan array binding signal (z-score)", "setting": "[1]", "result": 0.069}, {"measurement": "glycan array binding signal (z-score)", "setting": "[2]", "result": -0.229}, {"measurement": "glycan array binding signal (z-score)", "setting": "[3]", "result": -0.279}, {"measurement": "glycan array binding signal (z-score)", "setting": "[4]", "result": 0.547}, {"measurement": "glycan array binding signal (z-score)", "setting": "[5]", "result": -0.468}, {"measurement": "glycan array binding signal (z-score)", "setting": "[6]", "result": -0.365}, {"measurement": "glycan array binding signal (z-score)", "setting": "[7]", "result": -0.363}, {"measurement": "glycan array binding signal (z-score)", "setting": "[8]", "result": 0.008}, {"measurement": "glycan array binding signal (z-score)", "setting": "[9]", "result": -0.106}, {"measurement": "glycan array binding signal (z-score)", "setting": "[10]", "result": -0.455}, {"measurement": "glycan array binding signal (z-score)", "setting": "[11]", "result": -0.325}, {"measurement": "glycan array binding signal (z-score)", "setting": "[12]", "result": -0.394}, {"measurement": "glycan array binding signal (z-score)", "setting": "[13]", "result": -0.075}, {"measurement": "glycan array binding signal (z-score)", "setting": "[14]", "result": -0.064}, {"measurement": "glycan array binding signal (z-score)", "setting": "[15]", "result": -0.264}, {"measurement": "glycan array binding signal (z-score)", "setting": "[16]", "result": -0.277}, {"measurement": "glycan array binding signal (z-score)", "setting": "[17]", "result": -0.23}, {"measurement": "glycan array binding signal (z-score)", "setting": "[18]", "result": 4.96}, {"measurement": "glycan array binding signal (z-score)", "setting": "[19]", "result": -0.186}, {"measurement": "glycan array binding signal (z-score)", "setting": "[20]", "result": -0.376}, {"measurement": "glycan array binding signal (z-score)", "setting": "[21]", "result": 0.468}, {"measurement": "glycan array binding signal (z-score)", "setting": "[22]", "result": -0.195}, {"measurement": "glycan array binding signal (z-score)", "setting": "[23]", "result": -0.41}, {"measurement": "glycan array binding signal (z-score)", "setting": "[24]", "result": -0.113}, {"measurement": "glycan array binding signal (z-score)", "setting": "[25]", "result": 2.97}, {"measurement": "glycan array binding signal (z-score)", "setting": "[26]", "result": -0.078}, {"measurement": "glycan array binding signal (z-score)", "setting": "[27]", "result": -0.253}, {"measurement": "glycan array binding signal (z-score)", "setting": "[28]", "result": 0.891}, {"measurement": "glycan array binding signal (z-score)", "setting": "[29]", "result": 3.02}, {"measurement": "glycan array binding signal (z-score)", "setting": "[30]", "result": 2.85}]}]}
